DT40 TDP1 no CPT: qHTS for Inhibitors of human tyrosyl-DNA phosphodiesterase 1 (TDP1): qHTS in cells in absence of CPT; AID 686978, 2013; DT40 Tdp1-/- hTDP1 cells, no CPT, ATP luminescence, 48 h; Potency, µM (doses to about 46.2 µM), without a hit: at the highest dose activity change, negative = growth inhibition, usual class: inhibitors; actives 15% (n = 420,000); note: nearly all actives have a fitted effect of over 55% in size
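Cells were dispensed at 400 per well, compounds added by pin tool, plates incubated ≥48 hr at 37 °C, then CellTiter-Glo added for 30 min at room temperature before luminescence reading. Line: DT40 Tdp1-/- complemented with hTDP1; camptothecin omitted.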
GCN5L2 inh: blocks human GCN5L2 histone acetyltransferase. Q92830. GCN5L2 HAT assay, ThioGlo1 CoA-SH fluorescence. Potency, µM (series often up to 58.9 µM), for inactives: at the highest dose activity change, negative = inhibition, usual class: inhibitors. actives 0.21% (n = 390,000). AID 504327
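qHTS, 1536-well. 20nM enzyme, pH 7.5 HEPES/EDTA/Tween-20 buffer; 15 min compound preinc., RT. Start: 75uM H3(1-25), 70uM AcCoA, 50uM ThioGlo1. Read Ex340/Em540 at t=0 (autofluorescence flag) and t=20 min.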
VDR inh: inhibitors of human vitamin D receptor | Potency, µM, for the others: max response, negative = inhibition, hits mostly inhibitors | actives 0.93% (n = 400,000) | VDR-SRC2-3 peptide fluorescence polarization, 2 h | P11473 | AID 504847
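After 23 nl compound addition and a short centrifugation, plates sat for 2 hours at ambient temperature; polarization of fluorescence then indicated loss of VDR binding to peptide SRC2-3.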
PLK1 PBD block: PLK1 (human) polo-box domain binding inhibition; P53350; Plk1 PBD binding of FITC phosphopeptide, fluorescence polarization; Potency, µM, without a hit: max response, negative = inhibition, hits mostly inhibitors; actives 2.8% (n = 360,000); AID 720504; note: series mostly up to about 57 µM; nearly all actives have a fitted effect of over 65% in size
Target sequence (P53350 whole entry, looked up, the tested form may be a part): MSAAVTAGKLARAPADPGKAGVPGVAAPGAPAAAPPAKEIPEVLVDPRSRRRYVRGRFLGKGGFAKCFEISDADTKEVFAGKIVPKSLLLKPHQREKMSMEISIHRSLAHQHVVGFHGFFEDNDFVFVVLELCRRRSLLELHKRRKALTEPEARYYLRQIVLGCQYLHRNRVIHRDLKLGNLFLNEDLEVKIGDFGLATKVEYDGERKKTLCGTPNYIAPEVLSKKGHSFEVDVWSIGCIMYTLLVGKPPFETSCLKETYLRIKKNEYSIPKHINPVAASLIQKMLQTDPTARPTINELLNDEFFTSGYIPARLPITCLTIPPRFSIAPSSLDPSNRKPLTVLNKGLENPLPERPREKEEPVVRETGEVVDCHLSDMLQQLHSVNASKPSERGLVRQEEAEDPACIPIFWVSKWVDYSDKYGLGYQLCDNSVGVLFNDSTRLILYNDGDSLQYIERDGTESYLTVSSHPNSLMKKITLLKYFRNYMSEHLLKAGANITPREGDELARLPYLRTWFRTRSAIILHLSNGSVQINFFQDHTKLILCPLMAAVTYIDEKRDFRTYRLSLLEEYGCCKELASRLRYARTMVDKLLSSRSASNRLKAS
DT40 TDP1 CPT: DT40-hTDP1 cell growth loss with CPT; chicken DT40 Tdp1-/-;hTDP1 cells + 20 nM CPT, ATP luminescence, 48 h; Potency, µM (series often up to 46.2 µM), for the others: top-dose activity change, negative = growth inhibition, hits mostly inhibitors; actives 12% (n = 420,000); note: nearly all actives have a fitted effect of over 55% in size
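Chicken DT40 Tdp1-/- cells stably complemented with human TDP1 were seeded at 400 cells/well in medium containing 20 nM camptothecin, exposed to pin-transferred compounds, and grown at 37 °C for at least 48 hr. Viability was read as ATP luminescence.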
TDP1 block: TDP1 (human) enzyme inhibition; Q9NUW8; recombinant TDP1, AlphaScreen DNA substrate cleavage; Potency, µM (titrated, usually from 130 µM), for inactives: at the top dose activity change, negative = inhibition, usual class: inhibitors; actives 0.28% (n = 350,000); AID 485290; note: nearly all actives have a fitted effect of over 40% in size
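Enzyme-compound mixtures sat 15 min at room temperature, followed by a 5 min reaction with 15 nM final substrate and 10 min with AlphaScreen beads. Recombinant human Tdp1 was used at 1 nM final.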
* hit, by the source's call; ? = inconclusive; . = no result shown. An excerpt weighted towards active compounds, which were near 18% of everything screened. Calls come from the whole dose curve; as a rule, active = well fitted curve in the direction sought with a large enough effect; inconclusive = small, poorly fitted or top-dose-only effect, or another doubt; inactive = no such curve, though single readings can be large; an effect the other way counts as inactive or inconclusive. % is set by controls: 0 for no effect and ±100 for the full control effect; potency is the fitted concentration of half-maximal effect.

SMILES	DT40 TDP1 no CPT	GCN5L2 inh	VDR inh	PLK1 PBD block	DT40 TDP1 CPT	TDP1 block
O=C(N/N=C/c1ccccn1)c1cccc([N+](=O)[O-])c1	16µM*	-2%	-8%	-6%	?	5%
CSCCC1NC(=O)N(CC(=O)N2CCc3ccccc3C2)C1=O (stereo not given)	13%	-2%	5%	1%	-9%	-3%
O=C(O)c1ccc(CCN2CCN(CC=Cc3ccc(Cl)cc3)CC2)cc1	.	36%	1%	.	.	9%
COc1cccc(C2c3c(ncn(-c4cccc(C)c4)c3=N)Oc3ccc4ccccc4c32)c1 (stereo not given)	.	.	.	.	.	4%
COc1ccccc1N1CCN(C(=O)c2oc3c(c2C)C(=O)CC(C)(C)C3)CC1	6.5µM*	-4%	-21%	-4%	15µM*	4%
COc1cc(-c2c(-c3cc(OC)c(OC)c(OC)c3)noc2C)ccc1F	0.0073µM*	?	8%	3%	0.092µM*	.
Cc1cc(S(=O)(=O)N2CCCCC2)ccc1OCC(=O)N1CCCC1	-15%	?	-11%	-9%	2%	4%
O=C(N[C@@H]1CC[C@@H](CCn2cc(-c3ccccc3)nn2)O[C@@H]1CO)c1cnccn1	-1%	.	.	-10%	14%	.
Cc1ccc(Cc2nc3ccccc3nc2SCC(=O)N2CCN(c3ccccc3)CC2)cc1	-24%	-13%	8%	.	-16%	5%
Cc1ccc(NC(=O)Cn2ccn(-c3ccccc3)c(=O)c2=O)cc1	0%	-6%	-1%	.	-4%	0%
Cc1ccc(S(=O)(=O)Oc2ccc(C3C4=C(CCCC4=O)OC4=C3C(=O)CCC4)cc2)cc1	16µM*	-12%	-9%	-2%	23µM*	4%
CCC(=O)C1=C(c2cccc([N+](=O)[O-])c2)N(C(=O)CC)n2c(nnc2-c2ccccc2)S1	3.3µM*	-4%	4%	.	4.1µM*	5%
CCOc1ccccc1NC(=O)CN1C(=O)CC(c2ccco2)Sc2ccccc21 (stereo not given)	.	-10%	-13%	.	.	-2%
O=C(Nc1ccccc1)N1CCN(c2cccc(C(F)(F)F)c2)CC1	12µM*	2%	-3%	0%	21µM*	2%
O=C(c1cc2ccccc2[nH]1)c1cc2cc(O)ccc2[nH]1	16µM*	.	.	.	?	.
COc1ccc(S(=O)(=O)NCCc2csc3nc(-c4ccc(OC)c(OC)c4)nn23)cc1C	16µM*	-3%	6%	.	?	5%
CC(=O)N1CCC2(CCCN(c3ccc(-c4ccccc4)cc3)C2)CC1	16µM*	-5%	?	.	?	.
O=S(=O)(/C=C/C=C/S(=O)(=O)c1ccccc1)c1ccccc1	0.046µM*	.	?	2.7µM*	0.026µM*	.
CCc1ccc(/C=N/NC(=O)c2cc(-c3cccc([N+](=O)[O-])c3)n[nH]2)cc1	2.9µM*	-6%	-15%	2%	3.7µM*	.
O=C1CSC(c2ccc([N+](=O)[O-])cc2)N1c1ccc(O)cc1 (stereo not given)	-18%	8%	-7%	-1%	-8%	.
Cc1nn(C)c(C(=O)NCc2ccc(Cl)cc2)c1Cl	4.1µM*	-1%	-14%	-6%	4.1µM*	1%
CCOC(=O)c1cnc2ccc(C(=O)OC)cc2c1Nc1ccc(C(=O)O)cc1	-8%	0%	-1%	-17%	-16%	4%
COc1ccc(/C=N/NC(=O)CN(CCc2ccccc2)S(=O)(=O)c2ccc(NC(C)=O)cc2)cc1OC	?	-3%	0%	1%	?	-1%
COCc1ccc(C(=O)N2CCCC(C(=O)c3ccc(SC)cc3)C2)s1 (stereo not given)	?	-3%	-10%	-11%	?	4%
Cc1cccc(NC(=O)C2CCCN(c3ncnc4c3nc3n4CCCCC3)C2)n1 (stereo not given)	7.3µM*	?	-11%	-7%	10µM*	.
COc1ccc(-c2nc3scc(CCNS(=O)(=O)c4ccc(F)cc4F)n3n2)cc1OC	18µM*	-1%	1%	.	?	3%

Bioassay records (PubChem BioAssay)
